Data from ChEMBL document CHEMBL1961873, “Compounds: GSK PKIS; Assays: Nanosyn kinase panel” (2012).

What follows are compounds tested against Activated CDC42 kinase 1 (Homo sapiens) (UniProt Q07912). Conditions: at 0.1 µM.
Activated CDC42 kinase 1 (Homo sapiens), sequence (Q07912 whole entry, looked up): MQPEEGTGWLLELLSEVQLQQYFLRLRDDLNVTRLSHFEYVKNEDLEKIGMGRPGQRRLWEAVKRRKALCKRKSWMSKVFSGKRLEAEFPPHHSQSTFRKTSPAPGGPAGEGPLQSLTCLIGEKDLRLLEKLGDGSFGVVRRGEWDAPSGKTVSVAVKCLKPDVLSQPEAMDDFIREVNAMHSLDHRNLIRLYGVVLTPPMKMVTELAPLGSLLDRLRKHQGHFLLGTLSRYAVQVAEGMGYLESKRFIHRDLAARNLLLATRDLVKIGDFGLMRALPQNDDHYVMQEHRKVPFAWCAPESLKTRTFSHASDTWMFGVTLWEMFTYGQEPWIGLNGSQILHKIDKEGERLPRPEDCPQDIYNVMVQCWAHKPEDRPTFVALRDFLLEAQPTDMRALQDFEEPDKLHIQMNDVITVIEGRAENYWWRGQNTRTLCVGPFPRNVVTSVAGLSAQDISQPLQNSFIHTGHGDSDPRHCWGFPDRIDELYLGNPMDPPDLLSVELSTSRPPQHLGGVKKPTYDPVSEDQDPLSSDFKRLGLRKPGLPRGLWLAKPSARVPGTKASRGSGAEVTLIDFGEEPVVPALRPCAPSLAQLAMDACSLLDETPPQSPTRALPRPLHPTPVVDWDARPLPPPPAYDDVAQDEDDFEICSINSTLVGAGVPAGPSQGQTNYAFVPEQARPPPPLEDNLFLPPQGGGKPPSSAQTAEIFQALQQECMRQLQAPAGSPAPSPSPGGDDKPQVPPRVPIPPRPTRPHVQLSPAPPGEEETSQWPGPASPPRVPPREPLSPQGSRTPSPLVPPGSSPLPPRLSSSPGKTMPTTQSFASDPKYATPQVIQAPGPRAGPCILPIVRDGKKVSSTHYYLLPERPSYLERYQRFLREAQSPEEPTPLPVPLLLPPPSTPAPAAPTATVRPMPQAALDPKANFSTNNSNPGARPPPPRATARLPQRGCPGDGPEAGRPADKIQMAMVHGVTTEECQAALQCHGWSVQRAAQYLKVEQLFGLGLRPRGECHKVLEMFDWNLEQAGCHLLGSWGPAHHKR
With COc1cc2ncnc(Nc3ccc(C)c(O)c3)c2cc1OC the inhibition was 1.4%. Work on Cc1cc(-c2ccccn2)cc(C)c1/C=C/c1cncc(-c2nn[nH]n2)c1 yielded an inhibition of 0.32%. Compound CC(C)c1ccc2c(c1)NC(=O)/C2=N/Nc1ccc(S(N)(=O)=O)cc1 has an inhibition of 0.13%. CCn1c(-c2nonc2N)nc2ccc(F)cc21 showed an inhibition of 1.53%. Work on CN(c1ccc(NC(=O)Nc2ccc(OC(F)(F)F)cc2)cc1)c1ccnc(Nc2cccc(S(N)(=O)=O)c2)n1 yielded an inhibition of 0.67%. Work on c1ccc(Nc2ncc(-c3ccccc3)o2)cc1 yielded an inhibition of 1.38%. Compound CCOc1nccc2c1nc(-c1nonc1N)n2CC has an inhibition of 3.04%. With COc1cccc(-n2ncc3c(N/N=C/c4ccc(S(C)(=O)=O)cc4)ncnc32)c1 the inhibition was 1.34%. Compound Cc1ccc2c(-c3ccnc(Nc4cccc(C(F)(F)F)c4)n3)c(-c3ccccc3)nn2n1 has an inhibition of 0.98%. With NS(=O)(=O)c1cccc(Nc2cc(-c3ccc(F)cc3)n[nH]2)c1 the inhibition was 0.5%. With CCCN1CCCC(c2ccc(Nc3nc(Nc4cc(F)ccc4C(N)=O)c4cc[nH]c4n3)c(OC)c2)C1 (stereo not drawn) the inhibition was 5.79%. Compound c1ccc(Cc2nc3ccc(Nc4ncnc5ccccc45)cc3[nH]2)cc1 has an inhibition of 1.45%. CN1CCN(C(=O)c2ccc(NC(=O)Nc3ccc(N(C)c4ccnc(Nc5ccc(CS(C)(=O)=O)cc5)n4)cc3)cc2)CC1 was tested, and the inhibition was 8.52%. With N#Cc1cccc(Nc2nccc(-c3cnn4ncccc34)n2)c1 the inhibition was 2.35%. In the case of Nc1nccc(-c2c(-c3ccc(F)cc3)ncn2CCCN2CCOCC2)n1, the inhibition is reported as 0.21%. For COc1cc(/C=N/Nc2ncnc3c2cnn3C(C)C)ccc1O, the inhibition was 0.51%. Work on O=C(Nc1ccc(Oc2ccc3[nH]c(NC(=O)c4ccco4)nc3c2)cc1)Nc1cc(C(F)(F)F)ccc1F yielded an inhibition of 0.17%. Work on Cc1ccc(Nc2ccnc(Nc3cccc(C(N)=O)c3)n2)cc1O yielded an inhibition of 3.73%. COC(=O)c1cncc(/C=C/c2c(C)cc(O)cc2C)c1 showed an inhibition of 1.2%. Work on Cc1cc(O)cc(C)c1/C=C/c1cncc(C(=O)N(C)C)c1 yielded an inhibition of 1.45%. NC(=O)c1cccc(Nc2nccc(Nc3cccc(F)c3)n2)c1 was tested, and the inhibition was 2.29%. Compound COc1cc2ncnc(Nc3ccc4c(cnn4Cc4ccccc4)c3)c2cc1OC has an inhibition of 0.51%. In the case of CCn1c(-c2nonc2N)nc2c(C#CC(C)(C)O)nc(OCCNC)cc21, the inhibition is reported as 0.83%. In the case of Nc1nccc(C#Cc2cncnc2Nc2ccc(OCc3cccc(F)c3)c(Cl)c2)n1, the inhibition is reported as 1.73%. COC(=O)Nc1nc2cc(Oc3ccc(NC(=O)Nc4cccc(Br)c4)cc3)ccc2[nH]1 showed an inhibition of 0.29%. Work on O=C1Nc2ccccc2/C1=C/Nc1ccc2[nH]c(=O)[nH]c2c1 yielded an inhibition of 1.41%. NS(=O)(=O)c1ccc(Nc2cc(-c3cccc(O)c3)n[nH]2)cc1 was tested, and the inhibition was 1.36%. In the case of COc1cc2ncn(-c3cc(OCc4ccccc4S(C)(=O)=O)c(C#N)s3)c2cc1OC, the inhibition is reported as 6.02%. CC(C)c1ccc(Nc2nccc(-c3cnn4ncccc34)n2)cc1 gave an inhibition of 0.39%. NS(=O)(=O)c1ccc(N/N=C2\C(=O)Nc3ccc(Cl)cc32)cc1 was tested, and the inhibition was 0.4%. FC(F)(F)c1ccc(-c2nn3ncccc3c2-c2ccnc(Nc3ccc4c(c3)OCCO4)n2)cc1 gave an inhibition of 6.74%. Nc1ccc(C#Cc2cncnc2Nc2ccc(OCc3cccc(F)c3)c(Cl)c2)cc1 was tested, and the inhibition was 1.62%. Cc1ccc(O)cc1Nc1ccnc2ccc(S(C)(=O)=O)cc12 was tested, and the inhibition was 9.97%. With NS(=O)(=O)c1ccc(NC=C2C(=O)Nc3ccc4ncsc4c32)cc1 the inhibition was 1.41%.

These compounds were tested against Activated CDC42 kinase 1 (Homo sapiens) (UniProt Q07912). Conditions: at 1 µM.
Compound COc1cc2ncnc(Nc3ccc(C)c(O)c3)c2cc1OC has an inhibition of 5.7%. Work on Cc1cc(-c2ccccn2)cc(C)c1/C=C/c1cncc(-c2nn[nH]n2)c1 yielded an inhibition of 2.33%. In the case of CC(C)c1ccc2c(c1)NC(=O)/C2=N/Nc1ccc(S(N)(=O)=O)cc1, the inhibition is reported as 4.69%. CCn1c(-c2nonc2N)nc2ccc(F)cc21 gave an inhibition of 3.08%. Compound CN(c1ccc(NC(=O)Nc2ccc(OC(F)(F)F)cc2)cc1)c1ccnc(Nc2cccc(S(N)(=O)=O)c2)n1 has an inhibition of 4.69%. In the case of c1ccc(Nc2ncc(-c3ccccc3)o2)cc1, the inhibition is reported as 0.93%. With CCOc1nccc2c1nc(-c1nonc1N)n2CC the inhibition was 7.54%. Compound COc1cccc(-n2ncc3c(N/N=C/c4ccc(S(C)(=O)=O)cc4)ncnc32)c1 has an inhibition of 1.96%. For Cc1ccc2c(-c3ccnc(Nc4cccc(C(F)(F)F)c4)n3)c(-c3ccccc3)nn2n1, the inhibition was 2.35%. NS(=O)(=O)c1cccc(Nc2cc(-c3ccc(F)cc3)n[nH]2)c1 showed an inhibition of 2.57%. Compound CCCN1CCCC(c2ccc(Nc3nc(Nc4cc(F)ccc4C(N)=O)c4cc[nH]c4n3)c(OC)c2)C1 (stereo not drawn) has an inhibition of 41.1%. Compound c1ccc(Cc2nc3ccc(Nc4ncnc5ccccc45)cc3[nH]2)cc1 has an inhibition of 3.26%. Work on CN1CCN(C(=O)c2ccc(NC(=O)Nc3ccc(N(C)c4ccnc(Nc5ccc(CS(C)(=O)=O)cc5)n4)cc3)cc2)CC1 yielded an inhibition of 61%. N#Cc1cccc(Nc2nccc(-c3cnn4ncccc34)n2)c1 showed an inhibition of 11.7%. For Nc1nccc(-c2c(-c3ccc(F)cc3)ncn2CCCN2CCOCC2)n1, the inhibition was 1.33%. COc1cc(/C=N/Nc2ncnc3c2cnn3C(C)C)ccc1O showed an inhibition of 5.5%. O=C(Nc1ccc(Oc2ccc3[nH]c(NC(=O)c4ccco4)nc3c2)cc1)Nc1cc(C(F)(F)F)ccc1F was tested, and the inhibition was 0.5%. For Cc1ccc(Nc2ccnc(Nc3cccc(C(N)=O)c3)n2)cc1O, the inhibition was 28.8%. In the case of COC(=O)c1cncc(/C=C/c2c(C)cc(O)cc2C)c1, the inhibition is reported as 5.39%. For Cc1cc(O)cc(C)c1/C=C/c1cncc(C(=O)N(C)C)c1, the inhibition was 2.24%. NC(=O)c1cccc(Nc2nccc(Nc3cccc(F)c3)n2)c1 gave an inhibition of 22.2%. COc1cc2ncnc(Nc3ccc4c(cnn4Cc4ccccc4)c3)c2cc1OC showed an inhibition of 4.91%. Compound CCn1c(-c2nonc2N)nc2c(C#CC(C)(C)O)nc(OCCNC)cc21 has an inhibition of 1.43%. Work on Nc1nccc(C#Cc2cncnc2Nc2ccc(OCc3cccc(F)c3)c(Cl)c2)n1 yielded an inhibition of 3.21%. COC(=O)Nc1nc2cc(Oc3ccc(NC(=O)Nc4cccc(Br)c4)cc3)ccc2[nH]1 was tested, and the inhibition was 0.1%. Work on O=C1Nc2ccccc2/C1=C/Nc1ccc2[nH]c(=O)[nH]c2c1 yielded an inhibition of 4.86%. Compound NS(=O)(=O)c1ccc(Nc2cc(-c3cccc(O)c3)n[nH]2)cc1 has an inhibition of 2.01%. COc1cc2ncn(-c3cc(OCc4ccccc4S(C)(=O)=O)c(C#N)s3)c2cc1OC gave an inhibition of 38%. Work on CC(C)c1ccc(Nc2nccc(-c3cnn4ncccc34)n2)cc1 yielded an inhibition of 2.14%. Work on NS(=O)(=O)c1ccc(N/N=C2\C(=O)Nc3ccc(Cl)cc32)cc1 yielded an inhibition of 3.7%. In the case of FC(F)(F)c1ccc(-c2nn3ncccc3c2-c2ccnc(Nc3ccc4c(c3)OCCO4)n2)cc1, the inhibition is reported as 8.14%. Nc1ccc(C#Cc2cncnc2Nc2ccc(OCc3cccc(F)c3)c(Cl)c2)cc1 was tested, and the inhibition was 1.81%. Cc1ccc(O)cc1Nc1ccnc2ccc(S(C)(=O)=O)cc12 gave an inhibition of 54.8%. NS(=O)(=O)c1ccc(NC=C2C(=O)Nc3ccc4ncsc4c32)cc1 gave an inhibition of 9.93%.
